Reference: PubChem BioAssay (NCI)
Values joined by “and” are separate entries in the source; they are usually repeats but may differ in a detail not shown here. Identical values can stand only once. Compounds without any hit were thinned out: in the full panel of roughly 83,000, 20% have a hit.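 A percent growth of 40 corresponds to 60% growth inhibition; 0 means no net growth; -100 means all cells died. Active threshold: below 10.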 A number with no mark means an inactive call. Active and inactive are the calls of the source.

Each molecule was assayed on MDA-MB-468 breast (assay: NCI-60 one-dose screen, 48 h (100 = growth as untreated, 0 = no growth, -100 = all killed)). Conditions: 10 µM unless noted.
Work on `CCN1CCN(c2cc(C(=O)Nc3cccc(Nc4ccc5c(OC)cccc5n4)c3)cc(C(F)(F)F)c2)CC1` yielded a growth of 23.8%.
For `CC1=C(CCC(C)N(C)Cc2ccc(OCCCN3CCCC3)cc2)C(C)(C)CCC1` (stereo not given), the growth was -18.6% (active).
In the case of `COc1ccc(NC2=C(Cl)C(=O)C(C)=C(C)C2=O)cc1OC`, the growth is reported as -38.8% (active).
`COc1ccc(CCCc2c3[n+](cc4c(OC)c(OC)ccc24)CCc2cc4c(cc2-3)OCO4)cc1` was tested, and the growth was 1.74% (active).
`CCCC(C)OCC(=O)O` (stereo not given) was tested, and the growth was 92.1%.
With `Fc1ccc2c(c1)c(-c1nc(-c3c[nH]c4ncccc34)cs1)cn2CCCN1CCOCC1` the growth was 18.3%.
Work on `O=C(CN1N=C(c2ccc(F)cc2)CCC1=O)Nc1nc2ccccc2s1` yielded a growth of 97.7%.
In the case of `Nc1nc2ccc([C@@H]3Nc4ccc5[nH]ncc5c4[C@H]4[C@H]5CCC(C5)[C@H]43)cc2s1`, the growth is reported as -14.4% (active).
In the case of `Cc1ccccc1Nc1cc(O)c2c(=O)cc(-c3ccccc3)oc2c1`, the growth is reported as -2.12% (active).
`Cc1[nH]n(C(=O)c2ccncc2)c(=O)c1N=Nc1ccc(F)c(Cl)c1` showed a growth of 110%.
`C#CCCCCCCC[C@@H]1OC(=O)[C@H]([C@@H](C)CC)NC(=O)[C@H]([C@@H](C)CC)NC(=O)CC(=O)[C@@H]1C` was tested, and the growth was 95.3%.
For `COc1ccc2[nH]cc(-c3csc4nc(-c5ccccc5)cn34)c2c1`, the growth was 21.2%.
With `CC1(C)Nc2cccc3c(N=Nc4ccc(N=Nc5ccccc5)c5ccccc45)ccc(c23)N1` the growth was 95.9%.
`O=C1C=CC2(O)OC/C(=C\c3ccccc3)C(O)=C2C1=O` (stereo not given) showed a growth of 10.3%.
Molecule `COc1cccc(/C=C2\Oc3cc(OCCCN4CCCC4)ccc3C2=O)c1` has a growth of 69.4%.
Work on `CN(C)CCC1(c2ccccc2)CCN(C)C1=O` (stereo not given) yielded a growth of 94.7%.
`Cc1nc(/N=C(N)/N=C(\N)c2cccc(Br)c2)sc1C` was tested, and the growth was 32.5%.
`COc1cccc(C(=O)NNc2nc(N3CCOCC3)nc(N3CCN(C(c4ccccc4)c4ccccc4)CC3)n2)c1` was tested, and the growth was 61.7%.
Work on `CN1[C@@H]2CC[C@H]1/C(=C\c1ccccc1)C1=C2[C@@H](c2ccccc2)C(C#N)=C(N)O1` yielded a growth of 50.3%.
For `O=[N+]([O-])c1cc(C(F)(F)F)ccc1Sc1ccc(C(F)(F)F)cc1[N+](=O)[O-]`, the growth was -4.58% (active).
`CC(=O)C1CCC2C3CC=C4CC(SC(=N)N)CCC4(C)C3CCC12C` (stereo not given) was tested, and the growth was -36.8% (active).
For `CCOC(=O)c1cnc(SCC)nc1SC#N`, the growth was 124%.
`Cc1ccc(/C=N/NC(N)=S)s1` showed a growth of 101%.
For `OCCN1CCN(CCCN2c3ccccc3Sc3ccc(Cl)cc32)CC1`, the growth was 25.3%.
`O=[N+]([O-])CC(O)c1ccccc1` (stereo not given) gave a growth of 98.7%.
`CCCCOc1nc2ccccc2cc1C1CNC(=O)c2ccccc2N1` (stereo not given) was tested, and the growth was -1.81% (active).
With `NC(N)=NN=c1c(=O)c2ccccc2c1=O` the growth was 106%.
Work on `CS(=O)(=O)Nc1cncc(-c2ccc3ncnc(Nc4cncc(Cl)c4)c3c2)c1` yielded a growth of 16.7%.
In the case of `Clc1ccc2c(NCCNc3nc(N4CCCCC4)nc4ccccc34)ccnc2c1`, the growth is reported as -31.7% (active).
With `COc1cc(-c2ccc(NC(=O)CC(C)=O)c(OC)c2)ccc1NC(=O)CC(C)=O` the growth was 109%.
For `COc1ccc2oc(=O)cc(C(c3ccc[nH]3)c3ccc[nH]3)c2c1`, the growth was 5.5% (active).
For `COc1ccc2c(c1)OC(N)=C(C#N)C2c1ccc(F)cc1` (stereo not given), the growth was 7.54% (active).
Work on `COc1ccc(-c2n[nH]nc2-c2csc3ccccc23)cc1OC` yielded a growth of 21.1%.
With `O=C(O)/C=C/C=C/c1ccccc1` the growth was 93.6% and 112%.
Molecule `CC(=O)Oc1ccc(O)cc1` has a growth of 95.5%.
For `O=C(Nc1ccccc1)Nc1ncnc2c1ncn2-c1ccc(Cl)cc1`, the growth was 92.2%.
`COc1cc(OC)c(C(=O)C(CN(C)C)CN(C)C)cc1OC` was tested, and the growth was -73.3% (active).
With `Cc1nc2cc(Nc3nc(NCCO)nc(Nc4ccc(F)cc4)n3)ccc2n1Cc1ccccc1` the growth was 99.2%.
Molecule `COc1cccc(/C=C/C(=O)c2cc3c(N)c(C(=O)Nc4ccccc4C)sc3nc2C)c1` has a growth of 16.7%.
Molecule `COc1ccc(S(=O)(=O)n2cc(C3OC(c4cc(OC)c(OC)c(OC)c4)=NN3C(C)=O)c3ccccc32)cc1OC` (stereo not given) has a growth of 105%.
